Columns and labels:
[1] = biological target: Mitogen-activated protein kinase 3 (Homo sapiens) (UniProt P27361); details: at 1 µM;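 also: values are mean percent inhibition of MAPK3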
[2] = biological target: SRSF protein kinase 3 (Homo sapiens) (UniProt Q9UPE1); details: at 0.1 µM
[3] = biological target: SRSF protein kinase 3 (Homo sapiens) (UniProt Q9UPE1); details: at 1 µM
[4] = biological target: Mitogen-activated protein kinase 14 (Homo sapiens) (UniProt Q16539); details: at 0.1 µM
[5] = biological target: Mitogen-activated protein kinase 14 (Homo sapiens) (UniProt Q16539); details: at 1 µM
[6] = biological target: Mitogen-activated protein kinase 11 (Homo sapiens) (UniProt Q15759); details: at 0.1 µM
[7] = biological target: Mitogen-activated protein kinase 11 (Homo sapiens) (UniProt Q15759); details: at 1 µM
[8] = biological target: T1, Mitogen-activated protein kinase 13 (Homo sapiens) (UniProt O15264); details: at 0.1 µM
T1 sequence (whole entry): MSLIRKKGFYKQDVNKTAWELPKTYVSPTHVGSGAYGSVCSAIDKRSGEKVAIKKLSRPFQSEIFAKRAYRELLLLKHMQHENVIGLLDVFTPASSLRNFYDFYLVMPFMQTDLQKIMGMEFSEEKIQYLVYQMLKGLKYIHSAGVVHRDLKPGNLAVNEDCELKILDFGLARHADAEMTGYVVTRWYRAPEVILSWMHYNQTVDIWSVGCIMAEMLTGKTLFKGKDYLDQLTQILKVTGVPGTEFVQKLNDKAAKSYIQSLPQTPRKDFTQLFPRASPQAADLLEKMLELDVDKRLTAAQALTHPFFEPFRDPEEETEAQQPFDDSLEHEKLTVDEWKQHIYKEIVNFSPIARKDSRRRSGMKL

[9] = biological target: T1, Mitogen-activated protein kinase 13 (Homo sapiens); details: at 1 µM
[10] = biological target: T2, Mitogen-activated protein kinase 12 (Homo sapiens) (UniProt P53778); details: at 0.1 µM
T2 sequence (whole entry): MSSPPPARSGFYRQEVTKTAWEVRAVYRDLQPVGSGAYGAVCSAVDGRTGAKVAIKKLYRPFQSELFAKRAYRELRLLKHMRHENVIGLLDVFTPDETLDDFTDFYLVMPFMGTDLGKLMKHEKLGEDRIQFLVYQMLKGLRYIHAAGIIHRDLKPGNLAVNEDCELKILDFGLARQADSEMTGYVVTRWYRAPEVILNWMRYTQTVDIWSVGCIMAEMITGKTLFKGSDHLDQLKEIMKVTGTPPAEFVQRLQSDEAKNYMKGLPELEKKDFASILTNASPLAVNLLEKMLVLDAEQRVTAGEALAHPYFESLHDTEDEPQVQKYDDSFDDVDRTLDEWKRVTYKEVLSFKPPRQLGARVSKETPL

[11] = biological target: T2, Mitogen-activated protein kinase 12 (Homo sapiens); details: at 1 µM
[12] = biological target: SRSF protein kinase 1 (Homo sapiens) (UniProt Q96SB4); details: at 0.1 µM
[13] = biological target: SRSF protein kinase 1 (Homo sapiens) (UniProt Q96SB4); details: at 1 µM
[14] = biological target: Phosphatidylinositol 4,5-bisphosphate 3-kinase catalytic subunit alpha isoform (Homo sapiens) (UniProt P42336); details: at 0.1 µM
[15] = biological target: Phosphatidylinositol 4,5-bisphosphate 3-kinase catalytic subunit alpha isoform (Homo sapiens) (UniProt P42336); details: at 1 µM
[16] = biological target: T3, Phosphatidylinositol 4,5-bisphosphate 3-kinase catalytic subunit delta isoform (Homo sapiens) (UniProt O00329); details: at 0.1 µM
T3 sequence (whole entry): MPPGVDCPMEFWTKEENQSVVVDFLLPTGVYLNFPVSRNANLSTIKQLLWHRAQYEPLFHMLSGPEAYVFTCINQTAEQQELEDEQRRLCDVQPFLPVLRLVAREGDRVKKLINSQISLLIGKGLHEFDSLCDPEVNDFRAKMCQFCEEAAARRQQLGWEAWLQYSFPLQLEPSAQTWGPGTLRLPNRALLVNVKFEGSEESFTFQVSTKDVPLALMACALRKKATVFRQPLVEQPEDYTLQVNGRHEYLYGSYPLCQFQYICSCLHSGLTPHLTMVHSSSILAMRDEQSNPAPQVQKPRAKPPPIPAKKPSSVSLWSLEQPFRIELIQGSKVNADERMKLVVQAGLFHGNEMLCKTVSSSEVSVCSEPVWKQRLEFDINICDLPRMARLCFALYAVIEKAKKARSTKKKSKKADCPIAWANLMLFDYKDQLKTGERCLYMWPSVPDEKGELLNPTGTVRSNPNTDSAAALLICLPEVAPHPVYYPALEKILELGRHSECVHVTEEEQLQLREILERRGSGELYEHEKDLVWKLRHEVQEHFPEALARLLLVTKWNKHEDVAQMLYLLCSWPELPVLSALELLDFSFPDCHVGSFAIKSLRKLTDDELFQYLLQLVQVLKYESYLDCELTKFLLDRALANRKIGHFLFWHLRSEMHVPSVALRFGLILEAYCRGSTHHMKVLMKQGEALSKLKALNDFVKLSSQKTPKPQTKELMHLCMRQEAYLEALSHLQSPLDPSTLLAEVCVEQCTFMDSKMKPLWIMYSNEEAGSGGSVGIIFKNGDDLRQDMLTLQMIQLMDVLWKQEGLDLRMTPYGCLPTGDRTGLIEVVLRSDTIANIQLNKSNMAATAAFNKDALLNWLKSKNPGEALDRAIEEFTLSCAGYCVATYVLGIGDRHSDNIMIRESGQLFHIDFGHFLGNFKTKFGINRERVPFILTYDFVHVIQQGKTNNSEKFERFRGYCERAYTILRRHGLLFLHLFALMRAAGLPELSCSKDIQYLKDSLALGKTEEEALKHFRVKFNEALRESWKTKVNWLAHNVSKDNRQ

[17] = biological target: T3, Phosphatidylinositol 4,5-bisphosphate 3-kinase catalytic subunit delta isoform (Homo sapiens); details: at 1 µM
[18] = biological target: Phosphatidylinositol 4-kinase beta (Homo sapiens) (UniProt Q9UBF8); details: at 0.1 µM
[19] = biological target: Phosphatidylinositol 4-kinase beta (Homo sapiens) (UniProt Q9UBF8); details: at 1 µM
[20] = biological target: Sphingosine kinase 1 (Homo sapiens) (UniProt Q9NYA1); details: at 0.1 µM;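 also: mean percent inhibition of SPHK1 activity, measured within the GSK PKIS screening panel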
Chain of Sphingosine kinase 1 (Homo sapiens) (Q9NYA1 whole entry): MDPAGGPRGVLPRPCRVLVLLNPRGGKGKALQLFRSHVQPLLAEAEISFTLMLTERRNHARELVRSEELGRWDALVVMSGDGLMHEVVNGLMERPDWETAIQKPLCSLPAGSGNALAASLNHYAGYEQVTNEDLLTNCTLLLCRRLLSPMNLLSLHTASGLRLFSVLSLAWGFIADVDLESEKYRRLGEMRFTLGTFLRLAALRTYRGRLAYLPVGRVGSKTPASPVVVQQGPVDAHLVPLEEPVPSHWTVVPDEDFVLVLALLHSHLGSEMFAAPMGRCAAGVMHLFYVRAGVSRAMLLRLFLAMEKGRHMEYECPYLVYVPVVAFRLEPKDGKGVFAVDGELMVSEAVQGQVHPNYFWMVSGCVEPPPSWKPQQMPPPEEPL

Chain of SRSF protein kinase 1 (Homo sapiens) (Q96SB4 whole entry, canonical isoform): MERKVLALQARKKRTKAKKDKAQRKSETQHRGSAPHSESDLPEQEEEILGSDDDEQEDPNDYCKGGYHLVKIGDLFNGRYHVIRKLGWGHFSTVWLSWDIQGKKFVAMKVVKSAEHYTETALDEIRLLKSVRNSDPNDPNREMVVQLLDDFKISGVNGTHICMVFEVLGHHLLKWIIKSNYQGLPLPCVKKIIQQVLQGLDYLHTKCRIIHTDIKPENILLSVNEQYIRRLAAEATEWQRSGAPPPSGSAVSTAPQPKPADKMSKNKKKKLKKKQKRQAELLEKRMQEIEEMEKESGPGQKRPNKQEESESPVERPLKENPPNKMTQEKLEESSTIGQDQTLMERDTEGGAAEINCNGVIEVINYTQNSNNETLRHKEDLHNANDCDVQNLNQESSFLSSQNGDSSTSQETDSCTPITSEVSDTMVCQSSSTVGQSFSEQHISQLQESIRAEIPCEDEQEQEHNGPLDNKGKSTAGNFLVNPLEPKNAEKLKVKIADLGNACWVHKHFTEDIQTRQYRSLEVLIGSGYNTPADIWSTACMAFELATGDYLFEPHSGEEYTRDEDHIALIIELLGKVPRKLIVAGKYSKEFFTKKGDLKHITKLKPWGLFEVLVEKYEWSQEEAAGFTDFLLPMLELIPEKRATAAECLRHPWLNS
Chain of Phosphatidylinositol 4,5-bisphosphate 3-kinase catalytic subunit alpha isoform (Homo sapiens) (P42336 whole entry, canonical isoform): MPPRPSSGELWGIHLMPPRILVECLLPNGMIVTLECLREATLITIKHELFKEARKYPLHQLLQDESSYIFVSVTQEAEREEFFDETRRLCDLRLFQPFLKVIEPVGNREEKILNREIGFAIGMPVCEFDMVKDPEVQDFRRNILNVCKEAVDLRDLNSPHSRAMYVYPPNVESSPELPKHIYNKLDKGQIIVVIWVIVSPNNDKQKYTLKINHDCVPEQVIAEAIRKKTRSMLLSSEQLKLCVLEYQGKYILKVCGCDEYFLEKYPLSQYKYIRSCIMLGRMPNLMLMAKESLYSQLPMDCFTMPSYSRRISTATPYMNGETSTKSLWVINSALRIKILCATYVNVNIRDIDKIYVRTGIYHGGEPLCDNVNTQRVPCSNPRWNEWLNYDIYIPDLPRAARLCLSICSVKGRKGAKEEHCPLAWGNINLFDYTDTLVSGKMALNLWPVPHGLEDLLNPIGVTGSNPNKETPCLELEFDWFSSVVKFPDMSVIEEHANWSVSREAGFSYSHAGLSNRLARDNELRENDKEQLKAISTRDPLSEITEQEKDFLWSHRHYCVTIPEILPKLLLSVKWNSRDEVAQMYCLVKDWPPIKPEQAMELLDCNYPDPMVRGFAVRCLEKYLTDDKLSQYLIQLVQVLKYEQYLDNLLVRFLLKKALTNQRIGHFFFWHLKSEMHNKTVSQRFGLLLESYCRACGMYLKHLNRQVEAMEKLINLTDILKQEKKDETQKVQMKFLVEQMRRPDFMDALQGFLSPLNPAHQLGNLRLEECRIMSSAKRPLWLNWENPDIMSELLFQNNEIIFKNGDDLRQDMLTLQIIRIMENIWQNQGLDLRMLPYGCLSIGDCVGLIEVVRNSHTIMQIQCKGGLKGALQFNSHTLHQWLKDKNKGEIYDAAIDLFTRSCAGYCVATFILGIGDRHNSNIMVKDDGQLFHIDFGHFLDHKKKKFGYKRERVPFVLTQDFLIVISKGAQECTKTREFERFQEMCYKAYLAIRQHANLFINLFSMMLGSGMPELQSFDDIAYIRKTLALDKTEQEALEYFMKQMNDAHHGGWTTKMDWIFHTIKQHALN
Chain of Mitogen-activated protein kinase 3 (Homo sapiens) (P27361 whole entry): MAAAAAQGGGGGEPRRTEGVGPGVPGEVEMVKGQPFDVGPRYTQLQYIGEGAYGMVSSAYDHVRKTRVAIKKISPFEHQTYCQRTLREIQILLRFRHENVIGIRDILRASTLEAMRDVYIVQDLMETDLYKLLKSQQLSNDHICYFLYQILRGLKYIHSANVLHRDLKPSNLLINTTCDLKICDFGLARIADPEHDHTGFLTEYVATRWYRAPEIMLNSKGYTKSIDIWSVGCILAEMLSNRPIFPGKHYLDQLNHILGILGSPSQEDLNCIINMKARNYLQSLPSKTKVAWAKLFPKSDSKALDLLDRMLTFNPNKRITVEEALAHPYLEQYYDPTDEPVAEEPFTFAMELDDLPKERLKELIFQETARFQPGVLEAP
Chain of SRSF protein kinase 3 (Homo sapiens) (Q9UPE1 whole entry): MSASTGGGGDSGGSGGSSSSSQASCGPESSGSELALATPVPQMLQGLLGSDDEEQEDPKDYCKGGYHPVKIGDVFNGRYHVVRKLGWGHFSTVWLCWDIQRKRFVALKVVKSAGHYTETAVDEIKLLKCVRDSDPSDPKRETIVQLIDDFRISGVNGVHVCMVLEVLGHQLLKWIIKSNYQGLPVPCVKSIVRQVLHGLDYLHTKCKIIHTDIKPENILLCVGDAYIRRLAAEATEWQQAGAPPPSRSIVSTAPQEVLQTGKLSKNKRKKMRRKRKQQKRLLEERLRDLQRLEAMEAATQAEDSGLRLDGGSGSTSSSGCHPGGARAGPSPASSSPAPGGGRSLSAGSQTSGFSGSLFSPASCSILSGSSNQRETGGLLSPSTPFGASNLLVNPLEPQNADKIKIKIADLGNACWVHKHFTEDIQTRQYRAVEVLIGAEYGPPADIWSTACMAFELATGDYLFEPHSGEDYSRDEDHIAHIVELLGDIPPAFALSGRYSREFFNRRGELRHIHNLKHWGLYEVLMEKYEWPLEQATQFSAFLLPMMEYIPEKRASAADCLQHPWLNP
Chain of Mitogen-activated protein kinase 11 (Homo sapiens) (Q15759 whole entry): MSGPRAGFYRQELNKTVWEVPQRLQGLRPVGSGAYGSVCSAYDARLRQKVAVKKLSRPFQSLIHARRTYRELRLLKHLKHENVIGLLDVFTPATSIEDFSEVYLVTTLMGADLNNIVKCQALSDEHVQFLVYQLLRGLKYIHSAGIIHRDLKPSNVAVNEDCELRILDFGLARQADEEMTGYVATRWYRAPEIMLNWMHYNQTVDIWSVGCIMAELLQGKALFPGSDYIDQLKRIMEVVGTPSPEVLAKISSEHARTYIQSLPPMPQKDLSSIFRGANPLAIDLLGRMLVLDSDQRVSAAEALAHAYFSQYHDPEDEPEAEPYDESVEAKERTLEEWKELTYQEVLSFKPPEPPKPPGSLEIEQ
Chain of Mitogen-activated protein kinase 14 (Homo sapiens) (Q16539 whole entry): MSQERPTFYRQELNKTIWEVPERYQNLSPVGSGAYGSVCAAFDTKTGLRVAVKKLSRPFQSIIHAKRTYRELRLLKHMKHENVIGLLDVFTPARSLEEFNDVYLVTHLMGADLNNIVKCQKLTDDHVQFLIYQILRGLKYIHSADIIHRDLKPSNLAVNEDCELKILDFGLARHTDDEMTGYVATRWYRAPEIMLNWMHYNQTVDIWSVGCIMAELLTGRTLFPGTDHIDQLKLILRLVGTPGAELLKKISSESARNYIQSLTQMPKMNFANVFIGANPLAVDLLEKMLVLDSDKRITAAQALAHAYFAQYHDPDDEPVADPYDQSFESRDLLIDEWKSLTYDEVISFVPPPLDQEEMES
Chain of Phosphatidylinositol 4-kinase beta (Homo sapiens) (Q9UBF8 2-816 limits assumed): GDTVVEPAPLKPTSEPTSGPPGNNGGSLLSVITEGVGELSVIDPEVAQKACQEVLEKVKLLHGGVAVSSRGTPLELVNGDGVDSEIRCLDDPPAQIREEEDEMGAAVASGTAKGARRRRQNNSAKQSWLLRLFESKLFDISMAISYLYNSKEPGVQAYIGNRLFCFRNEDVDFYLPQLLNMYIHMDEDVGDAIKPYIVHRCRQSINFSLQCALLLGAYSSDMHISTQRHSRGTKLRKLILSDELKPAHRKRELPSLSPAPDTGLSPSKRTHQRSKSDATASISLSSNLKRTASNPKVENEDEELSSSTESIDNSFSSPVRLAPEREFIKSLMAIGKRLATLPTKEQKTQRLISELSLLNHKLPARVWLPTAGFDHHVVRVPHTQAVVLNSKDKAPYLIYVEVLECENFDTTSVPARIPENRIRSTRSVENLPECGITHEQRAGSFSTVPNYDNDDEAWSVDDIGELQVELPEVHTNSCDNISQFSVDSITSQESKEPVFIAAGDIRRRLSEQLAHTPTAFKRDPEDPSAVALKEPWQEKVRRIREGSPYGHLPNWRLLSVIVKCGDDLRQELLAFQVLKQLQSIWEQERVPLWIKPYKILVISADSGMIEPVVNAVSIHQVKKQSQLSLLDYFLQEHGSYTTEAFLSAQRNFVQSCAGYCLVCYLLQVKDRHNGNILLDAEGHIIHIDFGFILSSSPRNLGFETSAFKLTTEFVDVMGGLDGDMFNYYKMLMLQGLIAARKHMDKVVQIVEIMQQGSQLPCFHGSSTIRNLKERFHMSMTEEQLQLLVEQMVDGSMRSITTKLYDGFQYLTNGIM

Compound | inhibition [1] [%] | inhibition [2] [%] | inhibition [3] [%] | inhibition [4] [%] | inhibition [5] [%] | inhibition [6] [%] | inhibition [7] [%] | inhibition [8] [%] | inhibition [9] [%] | inhibition [10] [%] | inhibition [11] [%] | inhibition [12] [%] | inhibition [13] [%] | inhibition [14] [%] | inhibition [15] [%] | inhibition [16] [%] | inhibition [17] [%] | inhibition [18] [%] | inhibition [19] [%] | inhibition [20] [%]
[O-][S+]1CCN(Cc2ccc(-c3ccc4ncnc(Nc5ccc(OCc6ccccc6)c(F)c5)c4c3)o2)CC1 | -0.07 | -1.09 | -1.23 | 1.59 | 8.77 | 3.66 | 6.24 | -1.08 | 3.34 | 0.27 | 2.56 | -2.36 | -4.42 | 1.82 | 3.14 | 2.61 | 5.44 | -0.3 | -1.35 | -0.6
COc1cccc(-n2ncc3c(N/N=C/c4cccc(F)c4)ncnc32)c1 | 0.85 | -2.57 | -3.83 | -0.34 | 5.39 | 3.19 | 0 | 2.14 | 6.21 | 4.04 | 2.67 | -1.75 | -2.37 | 2.47 | 4.79 | 2.15 | 5.82 | 2.02 | -7.13 | -0.37
COc1cc2ncn(-c3cc(O[C@@H](C)c4ccccc4Cl)c(C(N)=O)s3)c2cc1OC | 3.07 | -3.53 | -0.07 | 6.72 | 7.39 | 3.1 | 2.35 | 4.76 | 3.82 | 3.18 | 3.72 | -2.61 | -2.08 | 4.55 | 11.5 | 2.44 | 10.6 | 3.29 | -6.07 | 1.31
Cc1ccc(NC(=O)c2ccnc(N3CCCC3)c2)cc1-c1ccc(C(=O)NCC2CC2)cc1 | 3.65 | -0.5 | -0.3 | 38.3 | 79.6 | 40.9 | 78.9 | 3.45 | 5.79 | 4.49 | 4.14 | -2.03 | -3.61 | 4.02 | 14.5 | 3.4 | 14.4 | -4.29 | -0.13 | -0.32
CC(=O)Nc1cccc(C#Cc2cncnc2Nc2ccc(OCc3cccc(F)c3)c(Cl)c2)n1 | 1.62 | -0.01 | 3.44 | -0.35 | -1.8 | 0.21 | 3.12 | -1.33 | -1.57 | -2.16 | -1.66 | 1.83 | 6.55 | 1.06 | -3.01 | -2.12 | -0.16 | 2.97 | 0.88 | 0.46
Nc1nc(-c2ccc3c(c2)C(=Cc2cc(Br)c(O)c(Br)c2)C(=O)N3)cs1 | 1.82 | -2.97 | -1.79 | 1.75 | -0.33 | -2.08 | 2.83 | -2.1 | -1.28 | -1.72 | -1.45 | 1.08 | 1.39 | 0.41 | 24.5 | – | – | 36.1 | 71.6 | 2.04
O=C1Nc2ccc(C(=O)c3ccco3)cc2C1=Cc1cc(Cl)c(O)c(Cl)c1 | 3.14 | -3.06 | 0.75 | 2.28 | 6.71 | 1.71 | 3.75 | 0.88 | 2.9 | 0.31 | 5.17 | -1.28 | 1.6 | 21.6 | 69.1 | 8.04 | 24.9 | 37.4 | 80.7 | 7.33
Cc1nnc(-c2ccc(C)c(-c3ccc(C(=O)Nc4cccc(C#N)c4)cc3)c2)o1 | 5.78 | -2.92 | -1.26 | – | – | 5.2 | 22.9 | 3.5 | 1.58 | -0.3 | 1.19 | -1.96 | -1.67 | 2.12 | 1.71 | 1.98 | 1.12 | -1.86 | 0.49 | -2.17
CS(=O)(=O)Nc1ccc(N/C=C2\C(=O)Nc3ccccc32)cc1 | -3.47 | 1.49 | 0.17 | -4.68 | -2.23 | -0.39 | 3.42 | -3.94 | -3.87 | -2.29 | -0.19 | 1.24 | 1.9 | -2.27 | -1.98 | -1.26 | -0.45 | -4.55 | -0.72 | -0.88
NCc1ccc(-c2nc(-c3ccc(Cl)c(O)c3)c(-c3ccncc3)[nH]2)cc1 | 0.95 | -2.12 | -2.01 | 41 | 77.1 | 13.6 | 54 | -0.52 | 1.79 | -0.97 | 2.04 | -1.76 | -4.18 | -0.47 | 3.94 | 0.9 | 6.6 | -3.9 | -2.79 | 2.55
CCn1c(-c2nonc2N)nc2cncc(C(=O)N3CC[C@H](N)C3)c21 | 2.72 | -3.11 | -1.83 | -0.78 | 10.7 | 3.38 | 9.04 | 2.29 | 5.01 | 0.14 | 3.17 | -1.03 | -0.35 | 5.37 | 4.64 | 3.17 | 3.95 | -6.46 | -9.74 | -0.79
COc1ccc2cc(-c3c(-c4ccncc4)nc(-c4ccc([S+](C)[O-])cc4)n3C)ccc2c1 (stereo unspecified) | 0.18 | -1.39 | -1.03 | 1.72 | 8.34 | 3.87 | 7.24 | -1.65 | 3.19 | 2.2 | 2.03 | -3.09 | -4.71 | 2.81 | 3.47 | 6.86 | 3.16 | -2.02 | -2.26 | 0.08
c1cnn2ncc(-c3ccnc(Nc4ccc5c(c4)OCCO5)n3)c2c1 | 12 | -0.61 | 1.61 | 7.07 | 13.3 | 3.66 | 9.95 | 4.89 | 16.3 | 0.48 | 6.13 | 0.05 | 2.88 | 7.25 | 30.2 | 4.69 | 26.1 | 1.98 | 9.37 | 1.6
COc1cc2c(cc1Nc1nc(N3CCc4ccccc43)c3cc[nH]c3n1)N(C(=O)CN(C)C)CC2 | 1.51 | 0.87 | 1.46 | 3.41 | 3.7 | 2.84 | 1.85 | 0.4 | 2.2 | 0.57 | 1.21 | -1.43 | -3.76 | 0.76 | 2.92 | 1.22 | 3.33 | 1.21 | 2.11 | 0.07
